Several values for one entry are separate records, joined by “and”; a condition that tells them apart may be missing. Equal entries are not always repeated. Inconclusive results are not listed. A call without a number means that no potency is given here. Where a structure was tested more than once in an assay, its records may differ in their call. Activity calls are given as the source filed them. Unless noted, calls come from the whole dose curve; as a rule, active = well fitted curve in the direction sought with a large enough effect in the repeat runs; inconclusive = weak or mixed curves; inactive = no such curve, though single readings can be large; an effect the other way counts as inactive or inconclusive.
Legend:
[1] = qHTS assay to identify aromatase inhibitors - cell viability counter screen (AID 743084);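 note: cells stimulated with testosterone during compound exposure; nearly all actives have a fitted effect of over 55% in size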; note: potency is the fitted concentration of half-maximal effect
[2] = target: Aryl hydrocarbon receptor (Homo sapiens) (UniProt P35869); assay: qHTS assay to identify small molecule that activate the aryl hydrocarbon receptor (AhR) signaling pathway (AID 743085); note: nearly all actives have a fitted effect of over 15% in size; note: potency is the fitted concentration of half-maximal effect;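 for activation: HG2L7.5c1 human HepG2 liver cells with stably integrated DRE-driven firefly reporter; series mostly up to about 70 µM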
Outline: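 Luminescence (ONE-Glo) from a dioxin-responsive-element luciferase reporter in HG2L7.5c1 HepG2 cells after 24 hr compound exposure at 37C; viability measured by CellTiter-Fluor fluorescence beforehand.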

[3] = qHTS assay to identify small molecule antagonists of the peroxisome proliferator-activated receptor gamma (PPARg) signaling pathway - cell viability counter screen (AID 743194); note: nearly all actives have a fitted effect of over 55% in size; note: potency is the fitted concentration of half-maximal effect
Outline: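 PPARg-UAS-bla HEK293H cells were plated, rested 5 h at 37 C, then treated with compounds plus rosiglitazone (50 nM final) for 17 h at 37 C; viability was then read by CellTiter-Glo luminescence after 30 min at room temperature.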

[4] = qHTS assay for small molecule agonists of the antioxidant response element (ARE) signaling pathway - cell viability counter screen (AID 743203; calls by dose curve; note: nearly all actives have a fitted effect of over 55% in size; note: potency is the fitted concentration of half-maximal effect)
Outline: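 ATP content via CellTiter-Glo luminescence served as the viability measure. Cells: ARE-bla HepG2, 2,000 per well. Exposure: 16 hrs, 37C/5% CO2.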

[5] = qHTS assay for small molecule activators of the heat shock response signaling pathway - cell viability counter screen (AID 743209); note: nearly all actives have a fitted effect of over 50% in size
Outline: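 Compounds dissolved in DMSO were added to overnight-plated HSE-bla HeLa cells and left 5 h at 37 C. Cell viability was quantified by luminescence using CellTiter-Glo.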

[6] = target: Peroxisome proliferator-activated receptor gamma (Homo sapiens) (UniProt P37231); assay: qHTS assay to identify small molecule agonists of the peroxisome proliferator-activated receptor gamma (PPARg) signaling pathway (AID 743094; active = well fitted activation curve with a large enough effect in the signal ratio in the repeat runs, not every such curve was filed as active; the % refers to the signal ratio)
Outline: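 Agonism was assessed in a beta-lactamase reporter system, HEK293H cells with a stably integrated UAS-bla construct under PPARg control; the 17 h treatment at 37C preceded a 1 h room-temperature FRET substrate read.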

[7] = qHTS assay for small molecule activators of the heat shock response signaling pathway (AID 743210; active = well fitted activation curve with a large enough effect in the signal ratio in the repeat runs, with a control signal flat, not every such curve was filed as active; the % refers to the signal ratio; note: series mostly up to about 63 µM)
Outline: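 Heat shock element–beta-lactamase HeLa reporter cells; qHTS with compounds for 5 h at 37 C; detection by FRET substrate fluorescence after 2.5 h at RT.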

[8] = qHTS assay for small molecule agonists of the antioxidant response element (ARE) signaling pathway (AID 743202; active = well fitted activation curve with a large enough effect in the signal ratio in the repeat runs, not every such curve was filed as active; the % refers to the signal ratio; note: potency is the fitted concentration of half-maximal effect)
Outline: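 Following a 16 h, 37 C exposure of reporter HepG2 cells (ARE-driven beta-lactamase, 2,000 cells/well) to compounds, FRET substrate was applied for 2 h at room temperature and fluorescence intensity recorded.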

[9] = target: Peroxisome proliferator-activated receptor gamma (Homo sapiens) (UniProt P37231); assay: qHTS assay to identify small molecule antagonists of the peroxisome proliferator-activated receptor gamma (PPARg) signaling pathway (AID 743191; calls by dose curve; note: nearly all actives have a fitted effect of over 30% in size; note: potency is the fitted concentration of half-maximal effect)
Outline: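 GeneBLAzer PPARg UAS-bla HEK293H cells carrying a UAS-driven beta-lactamase reporter were plated at 3000 cells/well, preincubated 5 h at 37C, then given compound for 17 h at 37C; LiveBLAzer B/G FRET substrate was read after 1 h at room temperature.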

Sequence of Aryl hydrocarbon receptor (Homo sapiens) (P35869 whole entry, looked up): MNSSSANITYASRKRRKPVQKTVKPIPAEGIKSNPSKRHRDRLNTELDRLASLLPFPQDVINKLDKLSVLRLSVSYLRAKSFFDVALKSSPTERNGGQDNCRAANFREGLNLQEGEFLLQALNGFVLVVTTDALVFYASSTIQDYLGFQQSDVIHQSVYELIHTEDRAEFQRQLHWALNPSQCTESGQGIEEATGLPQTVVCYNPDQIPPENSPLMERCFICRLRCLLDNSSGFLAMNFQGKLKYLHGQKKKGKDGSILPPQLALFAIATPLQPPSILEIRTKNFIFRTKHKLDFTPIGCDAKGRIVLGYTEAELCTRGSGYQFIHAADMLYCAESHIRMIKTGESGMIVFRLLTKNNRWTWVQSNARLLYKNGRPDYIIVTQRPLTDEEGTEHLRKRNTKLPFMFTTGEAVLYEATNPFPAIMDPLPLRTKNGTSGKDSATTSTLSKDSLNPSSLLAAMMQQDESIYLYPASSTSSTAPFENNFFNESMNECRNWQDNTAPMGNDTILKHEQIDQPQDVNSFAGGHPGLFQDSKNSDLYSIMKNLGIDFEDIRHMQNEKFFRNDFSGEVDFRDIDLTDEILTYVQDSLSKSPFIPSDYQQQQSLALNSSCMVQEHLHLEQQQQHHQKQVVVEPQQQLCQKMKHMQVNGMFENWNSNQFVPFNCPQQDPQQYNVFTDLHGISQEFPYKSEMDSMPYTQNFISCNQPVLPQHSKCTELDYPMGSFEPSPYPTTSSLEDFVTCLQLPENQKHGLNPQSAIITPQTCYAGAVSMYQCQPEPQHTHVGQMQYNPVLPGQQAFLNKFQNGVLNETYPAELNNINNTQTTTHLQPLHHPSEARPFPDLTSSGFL
Sequence of Peroxisome proliferator-activated receptor gamma (Homo sapiens) (P37231 whole entry, looked up): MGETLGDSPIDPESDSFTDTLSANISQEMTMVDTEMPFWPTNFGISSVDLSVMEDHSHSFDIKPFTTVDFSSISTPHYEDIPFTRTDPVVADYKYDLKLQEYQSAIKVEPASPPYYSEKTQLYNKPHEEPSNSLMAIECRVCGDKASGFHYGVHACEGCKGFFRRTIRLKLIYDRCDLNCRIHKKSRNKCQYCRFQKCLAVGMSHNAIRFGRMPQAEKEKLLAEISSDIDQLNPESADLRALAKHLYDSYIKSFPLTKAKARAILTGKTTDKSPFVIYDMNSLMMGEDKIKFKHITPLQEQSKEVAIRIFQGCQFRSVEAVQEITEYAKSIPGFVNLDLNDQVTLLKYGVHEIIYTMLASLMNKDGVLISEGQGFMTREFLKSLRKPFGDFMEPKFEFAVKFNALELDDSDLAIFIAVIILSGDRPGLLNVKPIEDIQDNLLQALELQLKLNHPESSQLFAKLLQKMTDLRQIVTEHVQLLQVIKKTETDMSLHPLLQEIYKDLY

For `CC(C)C(O)(c1ccc(OC(F)(F)F)cc1)c1cncnc1` (configuration not stated), the Potency [1] was “inactive”, the Potency [2] was “inactive” and the Potency [3] was “inactive”. The Potency [4] was “inactive” and the Potency [5] was “inactive”.

For `Cc1cccc(N(C)C(=S)Oc2ccc3c(c2)CCC3)c1`, the Potency [1] was “inactive”, the Potency [2] was “inactive” and the Potency [6] was “inactive”. For the same compound, the Potency [3] was “inactive”, the Potency [4] was “inactive” and the Potency [5] was “inactive”. The Potency [7] was “inactive”.

In the case of `COc1cc(C(=O)NCCCCCC(=O)O)cc(OC)c1OC`, the Potency [1] is reported as “inactive”, the Potency [2] is reported as “inactive” and the Potency [6] is reported as “inactive”. For the same compound, the Potency [3] was “inactive”, the Potency [8] was “inactive” and the Potency [4] was “inactive”. For the same compound, the Potency [5] was “inactive” and the Potency [7] was “inactive”.

For `O=C1Cc2ccccc2N1c1c(Cl)cccc1Cl`, the Potency [1] was “inactive”, the Potency [2] was “inactive” and the Potency [6] was “inactive”. The Potency [3] was “inactive”, the Potency [4] was “inactive” and the Potency [5] was “inactive”. For the same compound, the Potency [7] was “inactive”.

For `CC1=C(Br)C(=O)C(Br)=C/C1=C(/c1ccccc1S(=O)(=O)O)c1cc(Br)c(O)c(Br)c1C`, the Potency [1] was 23.4 µM (active), the Potency [2] was “inactive” and the Potency [6] was “inactive”. For the same compound, the Potency [3] was “inactive”, the Potency [8] was “inactive” and the Potency [4] was “inactive”. The Potency [5] was “inactive” and the Potency [7] was “inactive”.

With `O=C1C(=O)c2ccccc2C(O)=C1C1CCC(c2ccc(Cl)cc2)CC1` (configuration not stated) the Potency [1] was “inactive”, the Potency [2] was 4.03 µM (active) and the Potency [6] was “inactive”. The Potency [8] was 6.68 µM (active) and the Potency [5] was “inactive”.

With `CN1C(=O)OC(C)(C)C1=O` the Potency [1] was “inactive”, the Potency [2] was “inactive” and the Potency [6] was “inactive”. For the same compound, the Potency [3] was “inactive”, the Potency [8] was “inactive” and the Potency [4] was “inactive”. The Potency [5] was “inactive” and the Potency [7] was “inactive”.

In the case of `C[C@]12CC[C@@H]3c4ccc(O)cc4CC[C@H]3[C@@H]1CC[C@@H]2OC(=O)CCC1CCCC1`, the Potency [1] is reported as “inactive”, the Potency [2] is reported as “inactive” and the Potency [6] is reported as “inactive”. For the same compound, the Potency [9] was “inactive”, the Potency [8] was “inactive” and the Potency [4] was “inactive”.

For `C/C=C(/C(=C/C)c1ccc(O)cc1)c1ccc(O)cc1`, the Potency [1] was “inactive”, the Potency [2] was “inactive” and the Potency [6] was “inactive”. The Potency [8] was 15 µM (active), the Potency [4] was “inactive” and the Potency [5] was “inactive”.

With `COc1ncnc(NS(=O)(=O)c2ccc(N)cc2)c1OC` the Potency [1] was “inactive”, the Potency [2] was “inactive” and the Potency [6] was “inactive”. For the same compound, the Potency [3] was “inactive”, the Potency [4] was “inactive” and the Potency [5] was “inactive”. For the same compound, the Potency [7] was “inactive”.

With `c1csc(SSc2cccs2)c1` the Potency [1] was “inactive”, the Potency [2] was “inactive” and the Potency [9] was “inactive”. The Potency [3] was “inactive”, the Potency [8] was “inactive” and the Potency [4] was “inactive”.

In the case of `Cc1ccccc1N=C(N)Nc1ccccc1C`, the Potency [1] is reported as “inactive”, the Potency [2] is reported as “inactive” and the Potency [6] is reported as “inactive”. For the same compound, the Potency [9] was “inactive”, the Potency [3] was “inactive” and the Potency [8] was “inactive”. The Potency [4] was “inactive”, the Potency [5] was “inactive” and the Potency [7] was “inactive”.

With `Clc1cc(Cl)nc(Cl)n1` the Potency [1] was “inactive”, the Potency [2] was “inactive” and the Potency [3] was 49.6 µM (active). For the same compound, the Potency [5] was “inactive” and the Potency [7] was “inactive”.

With `CCCCCCC(C)(C)C(=O)O` the Potency [1] was “inactive”, the Potency [2] was “inactive” and the Potency [6] was “inactive”. The Potency [9] was “inactive”, the Potency [8] was “inactive” and the Potency [4] was “inactive”. For the same compound, the Potency [5] was “inactive” and the Potency [7] was “inactive”.

With `CC(C)(C)C(=O)C(=O)O` the Potency [1] was “inactive”, the Potency [2] was “inactive” and the Potency [6] was “inactive”. For the same compound, the Potency [9] was “inactive”, the Potency [3] was “inactive” and the Potency [4] was “inactive”. For the same compound, the Potency [5] was “inactive” and the Potency [7] was “inactive”.

With `CC(C)c1nc(CN(C)C(=O)N[C@H](C(=O)N[C@@H](Cc2ccccc2)C[C@H](O)[C@H](Cc2ccccc2)NC(=O)OCc2cncs2)C(C)C)cs1` the Potency [1] was “inactive and 23.7 µM (active)”, the Potency [2] was “inactive” and the Potency [3] was “inactive”. The Potency [4] was “inactive”, the Potency [5] was “inactive” and the Potency [7] was “inactive”.

For `C[C@@H]1CC(=O)NN=C1c1ccc(NN=C(C#N)C#N)cc1`, the Potency [1] was 26.6 µM (active), the Potency [2] was 15 µM (active) and the Potency [3] was “inactive”. For the same compound, the Potency [4] was “inactive” and the Potency [5] was “inactive”.

For `COc1cc(C(=O)NC2CCN(C)CC2)ccc1Nc1ncc2c(n1)N(C1CCCC1)CC(F)(F)C(=O)N2C`, the Potency [1] was 25 µM (active), the Potency [2] was “inactive” and the Potency [6] was “inactive”. For the same compound, the Potency [3] was 50.4 µM (active), the Potency [4] was 28.1 µM (active) and the Potency [7] was “inactive”.

For `Cc1ccco1`, the Potency [1] was “inactive”, the Potency [2] was “inactive” and the Potency [6] was “inactive”. For the same compound, the Potency [9] was “inactive”, the Potency [3] was “inactive” and the Potency [4] was “inactive”. The Potency [5] was “inactive” and the Potency [7] was “inactive”.

With `C[C@@H]1CN(CCCn2c3ccccc3c3ccccc32)C[C@H](C)N1` the Potency [1] was “inactive”, the Potency [2] was 26.6 µM (active) and the Potency [3] was 23.7 µM (active). For the same compound, the Potency [4] was 26.6 µM (active), the Potency [5] was “inactive” and the Potency [7] was “inactive”.

With `O=C(O)C[C@H](NC(=O)OCc1ccccc1)C(=O)O` the Potency [1] was “inactive”, the Potency [2] was “inactive” and the Potency [6] was “inactive”. The Potency [3] was “inactive” and the Potency [7] was “inactive”.

For `Clc1ccc(Nc2nnc(Cc3ccncc3)c3ccccc23)cc1`, the Potency [1] was “inactive”, the Potency [2] was 1.5 µM (active) and 841 nM (active) and the Potency [6] was “inactive”. For the same compound, the Potency [8] was 21.1 µM (active), the Potency [5] was “inactive” and the Potency [7] was “inactive”.

In the case of `O=C(Nc1cccc2c(=O)cc(-c3nn[nH]n3)oc12)c1ccc(OCCCCc2ccccc2)cc1`, the Potency [1] is reported as “inactive”, the Potency [2] is reported as “inactive” and the Potency [6] is reported as “inactive”. The Potency [3] was “inactive”, the Potency [4] was 29.8 µM (active) and the Potency [5] was “inactive”. For the same compound, the Potency [7] was “inactive”.

With `CN1CCCC(CC2c3ccccc3Sc3ccccc32)C1` (configuration not stated) the Potency [1] was “inactive”, the Potency [2] was “inactive” and the Potency [9] was 10.6 µM (active). The Potency [3] was 16.8 µM (active), the Potency [5] was “inactive” and the Potency [7] was “inactive”.

For `O=[N+]([O-])c1cc(C2CCCCC2)c(O)c([N+](=O)[O-])c1`, the Potency [1] was 17.2 µM (active), the Potency [2] was “inactive” and the Potency [4] was 24.3 µM (active). For the same compound, the Potency [5] was “inactive”.

In the case of `CCOc1ccccc1O[C@H](c1ccccc1)[C@H]1CNCCO1`, the Potency [1] is reported as “inactive”, the Potency [2] is reported as “inactive” and the Potency [6] is reported as “inactive”. For the same compound, the Potency [3] was “inactive”, the Potency [4] was “inactive” and the Potency [5] was “inactive”. For the same compound, the Potency [7] was “inactive”.

In the case of `O=C1c2ccccc2C(=O)N1CCc1noc(-c2ccc(CN3CCCCCC3)s2)n1`, the Potency [1] is reported as “inactive”, the Potency [2] is reported as 6.29 µM (active) and the Potency [6] is reported as “inactive”. The Potency [3] was “inactive”, the Potency [8] was 6.29 µM (active) and the Potency [4] was “inactive”. For the same compound, the Potency [5] was “inactive” and the Potency [7] was “inactive”.

— PubChem BioAssay (Tox21)
